Test in all cases: NCI-60 one-dose screen, 48 h (100 = growth as untreated, 0 = no growth, -100 = all killed)
One assay concerns SK-MEL-2 melanoma. To be noted: 10 µM unless noted.
The test system of a further assay is EKVX NSCLC. To be noted: 10 µM unless noted.
For another assay, the system named is SN12C renal. To be noted: 10 µM unless noted.
The next assay concerns UO-31 renal. Conditions: 10 µM unless noted.
For another assay, the system named is ACHN renal. Conditions: 10 µM unless noted.
For the next assay, the system named is CAKI-1 renal. To be noted: 10 µM.
For another assay, the system named is A498 renal. To be noted: 10 µM unless noted.
For the next assay, the system named is CCRF-CEM leukemia. To be noted: 10 µM unless noted.
A further assay relates to MOLT-4 leukemia. Conditions: 10 µM unless noted.
For a further assay, the system named is SR leukemia. To be noted: 10 µM unless noted.
The test system of a further assay is RPMI-8226 leukemia. Conditions: 10 µM unless noted.
The next assay has as its system OVCAR-8 ovarian. To be noted: 10 µM unless noted.
In a further assay the test system is OVCAR-5 ovarian. Conditions: 10 µM unless noted.
In another assay the test system is OVCAR-4 ovarian. To be noted: 10 µM unless noted.
Another assay deals with SK-OV-3 ovarian. To be noted: 10 µM unless noted.
The next assay relates to IGROV1 ovarian. To be noted: 10 µM unless noted.
Another assay deals with OVCAR-3 ovarian. To be noted: 10 µM unless noted.
For another assay, the system named is HS 578T breast. Conditions: 10 µM unless noted.
For another assay, the system named is NCI/ADR-RES ovarian. Conditions: 10 µM unless noted.
The next assay relates to TK-10 renal. Conditions: 10 µM unless noted.

The panel holds about 83,000 compounds, 20% with a hit somewhere; the sample as a whole holds those more often.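 Cells were grown in 96-well plates and exposed to the test compound at a single concentration for 48 hours; results are reported as percent growth, with values below 10 considered active.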 A number with no mark means an inactive call. Active and inactive are the calls of the source.

As to `O=C(O)c1cccc2oc(-c3ccccc3O)nc12`, the growth in the assay on SK-MEL-2 melanoma is 71.2%; with EKVX NSCLC, 45%; with SN12C renal it was 57.5%; with UO-31 renal, 54.3%; in the assay with ACHN renal, 57.9%; in the assay on CAKI-1 renal, 42.3%. Also, the growth with A498 renal was 47.8%; in the assay on CCRF-CEM leukemia, 31.3%; with MOLT-4 leukemia, 66.4%; in the assay on SR leukemia, 47.6%; with RPMI-8226 leukemia, 50.4%; with OVCAR-8 ovarian it was 31.9%. Moreover, the growth is 74.7% in the assay with OVCAR-5 ovarian; 20.8% in the assay on OVCAR-4 ovarian; 58.4% in the assay on SK-OV-3 ovarian; 60.5% in the assay on IGROV1 ovarian; 15.5% in the assay on OVCAR-3 ovarian; 80.4% in the assay with HS 578T breast. Further, the growth in the assay with NCI/ADR-RES ovarian was 19.8%.
`O=C(CSc1nnc(-c2cc3c([nH]c4ccccc43)c(-c3cccc(O)c3)n2)n1-c1ccccc1)c1ccccc1`: the growth in the assay with SK-MEL-2 melanoma was 65.7%; with EKVX NSCLC, 69.3%; in the assay on SN12C renal, 67.7%; in the assay on UO-31 renal, 63.4%; in the assay on ACHN renal it was 40.3%; in the assay on CAKI-1 renal it was 45.5%. Further, the growth in the assay with A498 renal was 67%; in the assay on CCRF-CEM leukemia, 30.9%; in the assay with MOLT-4 leukemia, 41.7%; in the assay with SR leukemia it was 18.6%; with RPMI-8226 leukemia, 43.4%; in the assay with OVCAR-8 ovarian, 57.3%. Also, the growth in the assay on OVCAR-5 ovarian is 104%; with OVCAR-4 ovarian it was 50.1%; in the assay with SK-OV-3 ovarian, 92.8%; in the assay on IGROV1 ovarian, 61.2%; in the assay with OVCAR-3 ovarian it was 40.6%; with HS 578T breast, 73.3%. Besides, the growth in the assay with NCI/ADR-RES ovarian is 64%.
Turning to `Nc1ncnc2c1c(C(F)(F)F)cn2[C@@H]1O[C@H](CO)[C@@H](O)[C@H]1O`, the growth in the assay on SK-MEL-2 melanoma was -42.6% (active); in the assay on EKVX NSCLC, 3.57% (active); in the assay on SN12C renal it was 15.7%; with UO-31 renal it was 2.15% (active); with TK-10 renal, 4.15% (active); in the assay with CCRF-CEM leukemia, 5.79% (active). The growth was 0.0629% (active) with MOLT-4 leukemia; 1.01% (active) in the assay with SR leukemia; -20.3% (active) with RPMI-8226 leukemia; 18.1% in the assay on OVCAR-8 ovarian; 15.6% with OVCAR-5 ovarian; 24.6% in the assay on OVCAR-4 ovarian. Moreover, the growth in the assay on SK-OV-3 ovarian was 28.2%; with IGROV1 ovarian it was 12.9%; in the assay with OVCAR-3 ovarian, 5.78% (active); in the assay with HS 578T breast it was -0.85% (active); in the assay on NCI/ADR-RES ovarian, 7.35% (active).
With `CC(C)(CCN=C(N)Nc1ccccn1)c1ccc(C(F)(F)F)cc1`, the growth with SK-MEL-2 melanoma is 38.5%; in the assay with EKVX NSCLC it was 21.6%; in the assay on SN12C renal, 23.9%; in the assay on UO-31 renal it was 14.4%; with TK-10 renal, 37%; in the assay with A498 renal it was 57.2%. Further, the growth was -15.6% (active) in the assay with MOLT-4 leukemia; -41.3% (active) in the assay on SR leukemia; -46.9% (active) in the assay on RPMI-8226 leukemia; 15.7% in the assay on OVCAR-8 ovarian; 37.4% in the assay on OVCAR-5 ovarian; 22.3% with OVCAR-4 ovarian. Moreover, the growth is 42.5% with SK-OV-3 ovarian; 11.9% in the assay with IGROV1 ovarian; 32.1% with OVCAR-3 ovarian; 62.1% in the assay on HS 578T breast; 31.4% in the assay on NCI/ADR-RES ovarian.
Turning to `COc1ccc(-c2ccc(NC(=O)Nc3ccc(Cl)c(C(F)(F)F)c3)c(C)n2)cc1`, the growth in the assay with SK-MEL-2 melanoma is 62.1%; with EKVX NSCLC, 49.2%; with SN12C renal, 57.4%; with UO-31 renal, 39.3%; in the assay on TK-10 renal, 65.9%; with A498 renal, 57.7%. In addition, the growth in the assay with MOLT-4 leukemia was 24.6%; with RPMI-8226 leukemia, 9.87% (active); in the assay on OVCAR-8 ovarian, 57.4%; in the assay on OVCAR-5 ovarian it was 89.1%; with OVCAR-4 ovarian, 45.1%; in the assay on SK-OV-3 ovarian it was 68.1%. The growth was 52.9% in the assay on IGROV1 ovarian, 27.6% in the assay on OVCAR-3 ovarian, 77% in the assay with HS 578T breast and 49.8% in the assay on NCI/ADR-RES ovarian.
Consider `C=CC(=O)Nc1cccc(Nc2nc(Nc3ccc(OCCOC(F)F)cc3)ncc2F)c1`, for which the growth was 0.225% (active) with SK-MEL-2 melanoma; 67.6% in the assay on EKVX NSCLC; 22% with SN12C renal; 6.93% (active) with UO-31 renal; 4.89% (active) with ACHN renal; 11.3% with CAKI-1 renal. Further, the growth in the assay on A498 renal is -35.4% (active); in the assay with CCRF-CEM leukemia, 24.8%; with MOLT-4 leukemia, 33.5%; in the assay with SR leukemia, 10.5%; in the assay with RPMI-8226 leukemia, 42.1%; with OVCAR-8 ovarian it was 46%. Moreover, the growth was 45.6% in the assay on OVCAR-5 ovarian; 40.6% with OVCAR-4 ovarian; -25% (active) in the assay with SK-OV-3 ovarian; 14% with IGROV1 ovarian; 48.4% in the assay with OVCAR-3 ovarian; 23.4% with HS 578T breast. Also, in the assay with NCI/ADR-RES ovarian, the growth was 44.6%.
Regarding `COc1cc(-c2nc(SCC(=O)Nc3ccc(C(C)=O)cc3)[nH]c(=O)c2C#N)cc(OC)c1OC`, the growth in the assay with SK-MEL-2 melanoma is 35.9%; in the assay with EKVX NSCLC, 33.8%; in the assay with SN12C renal, 29.5%; in the assay with UO-31 renal, 49.3%; in the assay on ACHN renal it was 41.6%; in the assay on CAKI-1 renal, 61.5%. In addition, the growth in the assay with A498 renal was 18.5%; in the assay on CCRF-CEM leukemia it was -11.9% (active); in the assay with MOLT-4 leukemia, 3.84% (active); in the assay on SR leukemia, 7.62% (active); with RPMI-8226 leukemia, 7.47% (active); with OVCAR-8 ovarian, 23.2%. The growth was 51.9% in the assay with OVCAR-5 ovarian; 61.5% with OVCAR-4 ovarian; 34.6% with SK-OV-3 ovarian; 38.4% with IGROV1 ovarian; 0.381% (active) in the assay with OVCAR-3 ovarian; 10.6% in the assay with HS 578T breast. Moreover, in the assay on NCI/ADR-RES ovarian, the growth was 75.7%.
For the compound `CCOc1ccc(-n2c(-c3cc(OC)c(OC)c(OC)c3)nnc2-c2ccc(OC)cc2N)cc1`, the growth in the assay on SK-MEL-2 melanoma was 65.6%; with EKVX NSCLC, 82.4%; with SN12C renal, 91.5%; with UO-31 renal, 57.4%; in the assay with TK-10 renal it was 70%; in the assay with CCRF-CEM leukemia, 42.3%. Also, the growth is 36.8% with MOLT-4 leukemia; 19.3% in the assay on SR leukemia; 82.6% in the assay on RPMI-8226 leukemia; 64.5% in the assay on OVCAR-8 ovarian; 95.5% in the assay on OVCAR-5 ovarian; 74.7% with OVCAR-4 ovarian. Moreover, the growth with SK-OV-3 ovarian is 75.2%; in the assay on IGROV1 ovarian, 57.2%; with OVCAR-3 ovarian it was 53.6%; in the assay on HS 578T breast, 77.7%; in the assay with NCI/ADR-RES ovarian, 77.1%.
